Data from PubChem BioAssay.
Results filed as inconclusive are left out. Calls of active or inactive are those of the source.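 The calls were made as follows, unless noted: active = normalized viability below 100% at a tested concentration; inactive = the rest.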

Key:
[1] = growth inhibition of DIPG glioma cells, dose response, cell-based, SU-DIPG-XVII, MIPE5.0, CellTiter-Glo, qHTS (AID 1347060; cut-off not given, nearly all actives have AC50 up to about 26 µM;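 also: cells exposed to compound for 48 hours before viability readout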); conditions: SU-DIPG-XVII viability, CellTiter-Glo ATP luminescence
[2] = growth inhibition of DIPG glioma cells, dose response, cell-based, SU-DIPG-XIII, MIPE4.0, CellTiter-Glo, qHTS (AID 1347061; cut-off not given, nearly all actives have AC50 up to about 37 µM;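 also: cells exposed to compound for 48 hours before readout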); conditions: SU-DIPG-XIII viability, CellTiter-Glo ATP luminescence
[3] = growth inhibition of DIPG glioma cells, dose response, cell-based, JHH-DIPG-1, MIPE4.0, CellTiter-Glo, qHTS (AID 1347062; cut-off not given, nearly all actives have AC50 up to about 27 µM;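 also: cells exposed to compound for two days before readout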); conditions: JHH-DIPG-1 viability, CellTiter-Glo ATP luminescence
[4] = growth inhibition of DIPG glioma cells, dose response, cell-based, SU-DIPG-IV, MIPE4.0, CellTiter-Glo, qHTS (AID 1347063; cut-off not given, nearly all actives have AC50 up to about 30 µM;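 also: compound exposure lasted 48 hours before the viability readout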); conditions: SU-DIPG-IV viability, CellTiter-Glo ATP luminescence
[5] = growth inhibition of DIPG glioma cells, dose response, cell-based, SU-DIPG-XIII, MIPE5.0, CellTiter-Glo, qHTS (AID 1347064; cut-off not given, nearly all actives have AC50 up to about 23 µM;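 also: cells exposed to compound for 48 hours before the viability read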); conditions: SU-DIPG-XIII viability, CellTiter-Glo ATP luminescence
[6] = viability loss in pontine glioma line – cell-based, SU-DIPG-XXV, MIPE5.0, CellTiter-Glo, qHTS, dose response (AID 1347065; cut-off not given, nearly all actives have AC50 up to about 26 µM;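 also: cells exposed to compound for 48 hours before ATP readout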); conditions: CellTiter-Glo ATP luminescence
[7] = SU-DIPG-VI glioma cell viability, MIPE4.0 library, CellTiter-Glo luminescence, qHTS (AID 1347066; cut-off not given, nearly all actives have AC50 up to about 30 µM;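 also: cells exposed to compound for 48 hours before readout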); conditions: CellTiter-Glo ATP luminescence
[8] = JHH-DIPG-1 glioma cell viability, MIPE5.0 library, CellTiter-Glo luminescence, qHTS (AID 1347067; cut-off not given, nearly all actives have AC50 up to about 26 µM;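 also: cells exposed to compound for 48 hours before readout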); conditions: JHH-DIPG-1 glioma viability, CellTiter-Glo ATP luminescence
[9] = SU-DIPG-XXV glioma cell viability, MIPE5.0 library, qHTS (AID 1347068; cut-off not given, nearly all actives have IC50 up to about 30 µM;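 also: cells exposed to compound for 48 hours before viability readout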)
[10] = sensitizers of A549 cells to miR-34 induction, primary screen, imaging, A549 dox-inducible miR-34, nuclei and caspase counts (AID 1347080;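 active = compounds whose cell count with miR-34 switched on is under 0.7 times the count with it off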); conditions: A549 miR-34 inducible, Hoechst nuclei count, 48 h
[11] = modifiers of HSF1 nuclear foci, imaging, Selleck Cancer Library (AID 1347162; in the data active = plate-normalised HSF1 focus index below about 0.46); conditions: human cells, at 10 µM; SSMD: measured here: HSF1 foci SSMD mean; cell count: measured here: cell number; plate-normalised HSF1 focus index: stronger effect = lower value
[12] = survival rescue of mitochondrial mutant cells in low glucose, primary screen, MELAS cybrids, Rieske KO mouse fibroblasts, CellTiter-Glo (AID 1508586;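 active = mean z-score across replicates of 1.96 or higher in either the MELAS or the Rieske mutant cell line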;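 also: z relative to plate mean and SD of compound and empty wells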)
[13] = ovarian cancer cell viability with rucaparib, profiling panel, oncology-focused library, rucaparib conditional (AID 1508598); conditions: patient-derived ovarian cancer cells, CellTiter-Glo viability, 144 h, stronger effect = lower value
[14] = LFS_MB_P medulloblastoma growth inhibition, cell-based, chromothripsis tumors, cisplatin or BGB combos (AID 1671449; in the data active = inhibition above about 80%;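 also: cells exposed for 96 hours; 0% = vehicle DMSO and 100% = killing by high DMSO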); conditions: LFS_MB_P medulloblastoma cells
[15] = HDN33 neuroblastoma growth inhibition, cell-based, chromothripsis tumors, cisplatin or BGB combos (AID 1671450; in the data active = inhibition above about 80%;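 also: cells exposed to compound for four days; 0% = vehicle DMSO and 100% = cell killing by high DMSO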); conditions: HDN33 neuroblastoma cells, stronger effect = higher value
[16] = ICB984 medulloblastoma cell growth inhibition, synergistic combos for chromothripsis tumors, cisplatin or BGB combos (AID 1671451; call rule not given here;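 also: cells exposed for 96 hours before readout; 0% = vehicle DMSO and 100% = killing by high DMSO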); conditions: ICB984 medulloblastoma cells, drug combinations, stronger effect = higher value
[17] = HTB85 osteosarcoma cell growth inhibition, synergistic combos for chromothripsis tumors, BGB or cisplatin IC20 combos (AID 1671453; in the data active = inhibition above about 80%;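 also: cells exposed for 96 hours before readout; 0% = vehicle DMSO and 100% = high DMSO killing control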); conditions: HTB85 osteosarcoma cells, drug combinations, stronger effect = higher value

With Nc1ccc(-c2ccc3ncc4ccc(=O)n(-c5cccc(C(F)(F)F)c5)c4c3c2)cn1 the AC50 [1] was 93.4 nM (active), the AC50 [2] was 132 nM (active) and the AC50 [3] was 74.3 nM (active). The AC50 [4] was 33.2 nM (active), the AC50 [5] was 23.5 nM (active) and the AC50 [6] was 20.9 nM (active). The AC50 [7] was 187 nM (active), the AC50 [8] was 166 nM (active) and the IC50 [9] was 235 nM (active). For the same molecule, the fold change ([10]; stronger effect = lower value, cell number ratio, induced over uninduced) was 1 (inactive), the fold change ([10]; measured here: relative caspase fold change +Dox/-Dox) was 1.14 and the cell count ([10]; measured here: total cells with miR-34 induction, stronger effect = lower value) was 1420. For the same molecule, the cell count ([10]; measured here: total cells without miR-34 induction) was 1410, the SSMD [11] was 2.81 and the cell count [11] was 6780. For the same molecule, the plate-normalised HSF1 focus index [11] was 1.15 (inactive), the z-score ([12]; MELAS cybrid survival, CellTiter-Glo 48 h, stronger effect = higher value) was 3.27 (active) and the z-score ([12]; Rieske KO mouse fibroblast survival, CellTiter-Glo 72 h) was -0.678. For the same molecule, the viability ([13]; at 0.000305 µM, OCI-C5x cells, with rucaparib 10 µM, 100% = cells with rucaparib alone) was 117% (inactive), the viability ([13]; at 0.000305 µM, OCI-C5x cells, without rucaparib) was 112% (inactive) and the viability ([13]; at 0.000305 µM, OCI-P5x cells, with rucaparib 20 µM, 100% = cells with rucaparib alone) was 87.4% (active). For the same molecule, the viability ([13]; at 0.000305 µM, OCI-P5x cells, without rucaparib) was 87.8% (active), the viability ([13]; at 0.00122 µM, OCI-C5x cells, with rucaparib 10 µM, 100% = cells with rucaparib alone) was 107% (inactive) and the viability ([13]; at 0.00122 µM, OCI-C5x cells, without rucaparib) was 119% (inactive). The viability ([13]; at 0.00122 µM, OCI-P5x cells, with rucaparib 20 µM, 100% = cells with rucaparib alone) was 89.2% (active), the viability ([13]; at 0.00122 µM, OCI-P5x cells, without rucaparib) was 90.5% (active) and the viability ([13]; at 0.00488 µM, OCI-C5x cells, with rucaparib 10 µM, 100% = cells with rucaparib alone) was 118% (inactive). The viability ([13]; at 0.00488 µM, OCI-C5x cells, without rucaparib) was 83.6% (active), the viability ([13]; at 0.00488 µM, OCI-P5x cells, with rucaparib 20 µM, 100% = cells with rucaparib alone) was 79.7% (active) and the viability ([13]; at 0.00488 µM, OCI-P5x cells, without rucaparib) was 60.8% (active). For the same molecule, the viability ([13]; at 0.0195 µM, OCI-C5x cells, with rucaparib 10 µM, 100% = cells with rucaparib alone) was 113% (inactive), the viability ([13]; at 0.0195 µM, OCI-C5x cells, without rucaparib) was 72% (active) and the viability ([13]; at 0.0195 µM, OCI-P5x cells, with rucaparib 20 µM, 100% = cells with rucaparib alone) was 70.7% (active). For the same molecule, the viability ([13]; at 0.0195 µM, OCI-P5x cells, without rucaparib) was 49.8% (active), the viability ([13]; at 0.0781 µM, OCI-C5x cells, with rucaparib 10 µM, 100% = cells with rucaparib alone) was 109% (inactive) and the viability ([13]; at 0.0781 µM, OCI-C5x cells, without rucaparib) was 92.2% (active). The viability ([13]; at 0.0781 µM, OCI-P5x cells, with rucaparib 20 µM, 100% = cells with rucaparib alone) was 77.9% (active), the viability ([13]; at 0.0781 µM, OCI-P5x cells, without rucaparib) was 63.5% (active) and the viability ([13]; at 0.313 µM, OCI-C5x cells, with rucaparib 10 µM, 100% = cells with rucaparib alone) was 109% (inactive). For the same molecule, the viability ([13]; at 0.313 µM, OCI-C5x cells, without rucaparib) was 89.4% (active), the viability ([13]; at 0.313 µM, OCI-P5x cells, with rucaparib 20 µM, 100% = cells with rucaparib alone) was 73.5% (active) and the viability ([13]; at 0.313 µM, OCI-P5x cells, without rucaparib) was 65.9% (active). The viability ([13]; at 1.25 µM, OCI-C5x cells, with rucaparib 10 µM, 100% = cells with rucaparib alone) was 62.2% (active), the viability ([13]; at 1.25 µM, OCI-C5x cells, without rucaparib) was 70.5% (active) and the viability ([13]; at 1.25 µM, OCI-P5x cells, with rucaparib 20 µM, 100% = cells with rucaparib alone) was 67.9% (active). For the same molecule, the viability ([13]; at 1.25 µM, OCI-P5x cells, without rucaparib) was 54.1% (active), the viability ([13]; at 5 µM, OCI-C5x cells, with rucaparib 10 µM, 100% = cells with rucaparib alone) was 33.1% (active) and the viability ([13]; at 5 µM, OCI-C5x cells, without rucaparib) was 29.5% (active). The viability ([13]; at 5 µM, OCI-P5x cells, with rucaparib 20 µM, 100% = cells with rucaparib alone) was 10.8% (active), the viability ([13]; at 5 µM, OCI-P5x cells, without rucaparib) was 14.6% (active) and the inhibition ([14]; at 0.5 µM, stronger effect = higher value) was 5.33% (inactive). The inhibition ([14]; measured here: combination with BGB IC20, at 0.005 µM) was -20%, the inhibition ([14]; measured here: combination with BGB IC40, at 0.005 µM) was 59.9% and the inhibition ([14]; measured here: combination with BGB IC40, at 0.05 µM) was -36.1%. The inhibition ([14]; measured here: combination with cisplatin, at 0.5 µM, stronger effect = higher value) was 3.19%, the inhibition ([14]; measured here: combination with cisplatin, at 5 µM, stronger effect = higher value) was 92.6% and the inhibition ([15]; BGB combo, at 5 µM) was 89.3%. For the same molecule, the inhibition ([15]; at 0.5 µM) was 32.1% (inactive), the inhibition ([15]; cisplatin combo, at 5 µM) was 93.5% and the inhibition ([15]; measured here: with BGB IC20 combination, at 0.5 µM) was 14.7%. For the same molecule, the inhibition ([15]; measured here: with cisplatin IC20 combination, at 0.5 µM) was 43.5%, the inhibition ([15]; single agent, at 5 µM) was 91.8% and the inhibition ([16]; BGB IC20 combo, at 0.005 µM) was 18.5%. The inhibition ([16]; BGB IC40 combo, at 0.005 µM) was 13.6%, the inhibition ([16]; BGB IC40 combo, at 0.05 µM) was 80.5% and the inhibition ([16]; at 0.5 µM) was -14.5% (inactive). The inhibition ([16]; cisplatin combo, at 0.05 µM) was 79.9%, the inhibition ([16]; cisplatin combo, at 0.5 µM) was -13.5% and the inhibition ([16]; cisplatin combo, at 5 µM) was -13.1%. The inhibition ([16]; measured here: 5 uM single agent, at 5 µM) was -7.65%, the inhibition ([17]; at 0.5 µM) was 27.1% (inactive) and the inhibition ([17]; measured here: with BGB IC20, at 0.5 µM) was 35.5%. For the same molecule, the inhibition ([17]; measured here: with BGB IC20, at 5 µM) was 78%, the inhibition ([17]; measured here: with cisplatin IC20, at 0.5 µM) was 16.8% and the inhibition ([17]; measured here: with cisplatin IC20, at 5 µM) was 94.9%. It also gave an inhibition ([17]; single agent, at 5 µM) of 79.3%.
